Screening results: PubChem BioAssay, several laboratories
This is a sample that favours compounds with a hit; in the whole collection about 2.8% have one here.
FXN GAA850 act – increases GAA850 frataxin promoter reporter activity; HEK293 lucGAA850 FXN promoter luciferase reporter, 24 h; percent of 10 µM SAHA response; activation, % at 6 µM; 0.56% of 360,000 active;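 active = activation above the average of all compounds screened plus 3 SD, cutoff fixed separately per campaign, cut at about 7.5% in these data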
Wnt act – activates Wnt/beta-catenin signaling in a reporter cell assay. activator, plate reader. activation, % at 9.35 µM. AID 743398. 1.2% of 300,000 active; in the data active = activation above about 30%, passing the limit was not always enough; inconclusive = no clear call, values can overlap the other calls
MITF TRPM1 HTS – activators of MITF-driven TRPM1 promoter activity in SK-MEL-5 cells. SK-MEL-5 TRPM1-promoter luciferase, 24 h; % of positive control, neutral wells = 0. activation, % at 12.5 µM. 0.75% of 300,000 active;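 active = mean activation of at least 80% with every replicate also reaching 80%; inconclusive = mean reaches 80% but some replicate falls short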
esBAF inh – blocks esBAF chromatin remodeling in mouse ES cells. 2% of 350,000 active. reporter increase, % at 12.5 µM. Bmi1-luciferase knock-in reporter, 24 h; 100% = twice the neutral-well signal; in the data active = activation above about 40%; inconclusive = no clear call, values can overlap the other calls;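 also: a rise in the Bmi1 reporter signal indicates esBAF inhibition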
Each line names hits and unclear results; the compound was inactive in the other large screens.

COc1ccc(C#Cc2c(-c3ccccc3)n(C)c3ccccc23)cc1	none
O=C1S/C(=C\c2ccc(N3CCOCC3)o2)C(=O)N1c1ccccc1	none
O=C(Nc1ccc(Cl)cc1C(F)(F)F)c1ccccc1Cl	none (no result: esBAF inh)
CC(C)(C)c1ccc(OCc2nc(-c3ccccn3)no2)c(Br)c1	Wnt act 51
COc1ccc(S(=O)(=O)N(C)C[C@H]2OCCCC[C@H](C)Oc3ccc(NC(=O)NC4CCCCC4)cc3C(=O)N([C@H](C)CO)C[C@H]2C)cc1	none (no result: FXN GAA850 act, Wnt act, MITF TRPM1 HTS)
O=C(C[C@@H]1CC[C@H]2[C@@H](COC[C@H](O)CN2C(=O)C2CCCC2)O1)NCc1ccncc1	none (no result: FXN GAA850 act, Wnt act, MITF TRPM1 HTS)
CCC(=O)NC[C@@H]1[C@H](c2ccc(C3=CCCC3)cc2)[C@H](CO)N1C(=O)C1CC1	none (no result: FXN GAA850 act, Wnt act, MITF TRPM1 HTS)
C/C(=N\OC(=O)Nc1ccccc1)c1ccc(C)cc1	MITF TRPM1 HTS 101 (no result: esBAF inh)
NC(=O)CSc1ncnc2c1oc1ccccc12	none
COc1ccc(S(=O)(=O)Nc2ccc3c(c2)C(=O)N([C@@H](C)CO)C[C@H](C)[C@@H](CN(C)C(=O)Cc2ccccc2)OCCCC[C@H](C)O3)cc1	none (no result: FXN GAA850 act, Wnt act, MITF TRPM1 HTS)
CO[C@H]1CN(C)C(=O)c2cc(NC(=O)C3CC3)ccc2OC[C@H](C)N(Cc2ccc(F)cc2)C[C@@H]1C	none (no result: FXN GAA850 act, Wnt act, MITF TRPM1 HTS)
CCOc1c2ccc(C(=O)NCCc3cccs3)cc2nn1CC	Wnt act 32, esBAF inh 45
Cc1nn(-c2ccccc2)c(C)c1C(=O)Oc1ccccc1	MITF TRPM1 HTS inconclusive, esBAF inh 62
CC(=O)c1ccc(OCc2cc(C(=O)N3CC[C@@H]4CCCC[C@H]4C3)no2)cc1	Wnt act 37, esBAF inh 69
Fc1ccc(/C=C/c2nnc(-c3cccs3)o2)cc1	Wnt act 53 (no result: esBAF inh)
O=C(Nc1ccc(Oc2cccnc2)cc1)c1ccccc1Cl	none (no result: esBAF inh)
CO[C@H]1CN(C)C(=O)c2ccc(NC(C)=O)cc2OC[C@@H](C)N(Cc2ccc(F)cc2)C[C@@H]1C	none (no result: FXN GAA850 act, Wnt act, MITF TRPM1 HTS)
C[C@@H]1CCCCO[C@@H](CN(C)S(=O)(=O)c2ccc(F)cc2)[C@@H](C)CN([C@H](C)CO)C(=O)c2cc(NC(=O)CCCN(C)C)ccc2O1	none (no result: FXN GAA850 act, Wnt act, MITF TRPM1 HTS)
CCON1C(=O)C(C)(C)N(OCC)C(=O)C1(C)C	Wnt act 43 (no result: esBAF inh)
COc1cccc(-c2nc(-c3ccc4c(c3)NC(=O)CO4)cs2)c1	MITF TRPM1 HTS 105 (no result: esBAF inh)
CC(C)OC(=O)/C(=C\c1ccc2c(c1)c1ccccc1n2C)NC(=O)c1ccccc1	esBAF inh 76 (no result: Wnt act)
COc1ccc(CCn2cnc3c([nH]c4ccccc43)c2=O)cc1	none (no result: esBAF inh)
CCOc1ccc(CN(C(=O)c2cc3ccccc3oc2=O)C2CCS(=O)(=O)C2)cc1 (configuration not stated)	esBAF inh 76.4
O=C(O)c1ccccc1-c1ccc(/C=C2\SC(=O)N(c3ccccc3)C2=O)o1	esBAF inh 56 (no result: MITF TRPM1 HTS)
COc1ccc(-c2c(C#Cc3ccsc3)c3ccccc3n2C)cc1	esBAF inh 44.7
CC(C)NC(=O)N(C)C[C@H]1Oc2cc(C#CCN(C)C)ccc2S(=O)(=O)N([C@H](C)CO)C[C@H]1C	none (no result: FXN GAA850 act, Wnt act, MITF TRPM1 HTS)
Oc1ccc(/C=N/Nc2cccc(Cl)n2)c(O)c1	MITF TRPM1 HTS 109
CCCNC(=O)C[C@@H]1CC[C@@H]2[C@H](COC[C@@H](O)CN2C(=O)c2ccccn2)O1	none (no result: FXN GAA850 act, Wnt act, MITF TRPM1 HTS)
O=C(CCS(=O)(=O)c1ccccc1)NC12CC3CC(CC(C3)C1)C2	MITF TRPM1 HTS 97
O=c1[nH]c(-c2ccccc2)nnc1-c1ccccc1	Wnt act 32
CC(=O)c1ccc(OCc2cc(C(=O)N(C)Cc3nc4c(C)cccc4[nH]3)no2)cc1	none
Cc1ccc(C(=O)Nc2ccc(C(F)(F)F)n(C)c2=O)cc1	Wnt act 54 (no result: esBAF inh)
CO[C@H]1CN(C)C(=O)c2ccc(NC(=O)c3ccc(F)cc3)cc2OC[C@H](C)N(C(=O)CC2CC2)C[C@H]1C	none (no result: FXN GAA850 act, Wnt act, MITF TRPM1 HTS)
c1ccc(-c2nc3ccccn3c2-c2ccccc2)cc1	Wnt act 42.6 (no result: esBAF inh)
COc1ccc2oc(=O)c(-c3nc4ccccc4o3)cc2c1	Wnt act 103 (no result: esBAF inh)
C[C@H]1CN([C@@H](C)CO)S(=O)(=O)c2ccc(-c3ccc(C(=O)N(C)C)cc3)cc2O[C@H]1CN(C)C(=O)C1CCCCC1	none (no result: FXN GAA850 act, Wnt act, MITF TRPM1 HTS)
Cc1ccc2nc(-c3ccc(NS(=O)(=O)c4ccc(F)cc4)cc3)sc2c1	Wnt act 44 (no result: esBAF inh)
CCn1nc(C(=O)N2CCN(Cc3nc4ccccc4s3)CC2)c2ccccc2c1=O	esBAF inh 53.2
O=c1c2ccccc2sc2ccc(C#CC3(O)CCCCC3)cc12	none
ON=C1c2ccccc2-c2ccc(Br)cc21	none
CCn1nc(C(=O)N2CCc3ccccc3C2)c2ccccc2c1=O	none
COc1cccc(Nc2nc(-c3ccc4c(c3)OCCO4)cs2)c1	MITF TRPM1 HTS 87 (no result: Wnt act, esBAF inh)
CC1CC1C(=O)Nc1nc2ccc(S(C)(=O)=O)cc2s1 (configuration not stated)	none
COc1ccc(Nc2cc3n(c(=O)n2)CCc2cc(OC)c(OC)cc2-3)c(C)c1	none
Cc1cccc2sc(NC(=O)c3ccc(OCC4CCCO4)cc3)nc12 (configuration not stated)	esBAF inh 59
O=C(Nc1ccccn1)Nc1cccs1	esBAF inh 55 (no result: Wnt act)
O=C1N=c2ccccc2=C1c1sc(Nc2cccc(O)c2)nc1O	esBAF inh 51 (no result: MITF TRPM1 HTS)
CCOC(=O)Nc1ccc2c(CN(C)Cc3ccc(F)cc3)cc(=O)oc2c1	none
COc1ccc(-c2cnnc(N/N=C/c3ccc(O)c(O)c3)n2)cc1	none (no result: esBAF inh)
Cc1ccc(Nc2c(-c3ccc(C)o3)nc3cnccn23)cc1	none
COc1ccc(S(=O)(=O)n2ccc(-c3cnc(-c4ccccc4)s3)n2)cc1	Wnt act 40.6
CO[C@H]1CN(C)C(=O)c2cc(NC(=O)C3CC3)ccc2OC[C@H](C)N(CCC(F)(F)F)C[C@@H]1C	none (no result: FXN GAA850 act, Wnt act, MITF TRPM1 HTS)
Cc1ccc2nc3ccc(N4CCCC4)nn3c(=O)c2c1	MITF TRPM1 HTS 94 (no result: Wnt act)
Cc1cnc(C(=O)Nc2ccc(C(C)C)cc2)cn1	Wnt act 39, MITF TRPM1 HTS 131 (no result: esBAF inh)
COc1cccc(S(=O)(=O)Nc2ccc3c(c2)C(=O)N(C)C[C@@H](OC)[C@H](C)CN(C(=O)Cc2cccnc2)[C@@H](C)CO3)c1	none (no result: FXN GAA850 act, Wnt act, MITF TRPM1 HTS)
CCCN(C)C[C@H]1Oc2ncc(C#CC3CC3)cc2C(=O)N([C@H](C)CO)C[C@@H]1C	none (no result: FXN GAA850 act, Wnt act, MITF TRPM1 HTS)
COc1cc(OC)c(C2CC(=O)N3CN(c4ccc(C)cc4)CSC3=C2C#N)cc1OC (configuration not stated)	Wnt act 38
Cc1cccc(N/C=C/c2onc(C)c2[N+](=O)[O-])c1	none (no result: Wnt act, esBAF inh)
CCOC(=O)c1c(NC(=O)CSc2c[nH]c3ccccc23)sc2c1CCCC2	none (no result: MITF TRPM1 HTS)
COc1ccc(CCN2C(=O)CCC2(C)C(=O)NC2CCCC2)cc1OC (configuration not stated)	none
Cc1ccccc1OCCn1c(=O)sc2ccccc21	esBAF inh 63
CC(C)c1ccc2[nH]c3c(c2c1)[C@@H]1CCN2C(=O)CCC[C@H](C3)[C@H]12	esBAF inh 81
Cc1ccc2nc(-c3cccc(S(=O)(=O)N4CCCC4)c3)cn2c1	esBAF inh 64.2
Cc1nc(-c2ccc(Cl)cc2)sc1C1(C)CC(c2ccccc2)=NO1 (configuration not stated)	esBAF inh 59
